From publication PMC12136788 come the findings set out here.

T1: UNK ZnF1-3 (human, UniProt Q9C0B0 31-174)
T1 sequence: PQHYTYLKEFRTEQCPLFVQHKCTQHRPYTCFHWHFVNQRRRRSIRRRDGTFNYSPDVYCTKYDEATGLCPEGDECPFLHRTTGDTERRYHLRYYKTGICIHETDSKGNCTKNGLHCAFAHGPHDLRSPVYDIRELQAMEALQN

B1: chr6:136599331:136599332:-_ENSG00000029363_ENST00000527536|hu_mus|motif|central (ssRNA)
RNA: GGGAGUUCUACAGUCCGACGAUCGGGGGCAUCUGAGCAUGAUGAACUCUGACUGGGUGGUGUAGCAAUAGGUGAAGGACGGUGAGGUGACCUUGGACUAUUAUCAUAAGCUGAAAGGCCAGGCCAAAUAUCACCAGAAGUAGCCAACAGAGGAUUGAGCAUCA
B2: chr15:40462788:40462789:+_ENSG00000156970_ENST00000287598|hu_mus|FALSE|FALSE (ssRNA)
RNA: GGGAGUUCUACAGUCCGACGAUCAAAGCGGGGGUCAUUAUAAUAGCGCGUCUCUCCUUGGAGUGCUUCUAUCGCUCUCUCCACUAACGCUGACAUGUUACUCUCUUUCCCCCCUUGAGGGUAGUUCUGUUCUGUCCAAUUAAUCAACAGAGGAUUGAGCAUCA
B3: chr2:128501614:128501615:-_ENSMUSG00000014355_ENSMUST00000014499|mus_mus|FALSE|FALSE (ssRNA)
RNA: GGGAGUUCUACAGUCCGACGAUCAGCCACAGGGGAUUCGCCUUUGGAGAGGCUUCUGAGAUGUGCUGUCAGGGAGCUGCUAGUAGUUGCAUUCUGCAGGGUCCCUGCCUGCUCAGGGAACUUUAAAACAGCAUUCUCUUCCUCCAACAGAGGAUUGAGCAUCA
B4: 52131286_52135943_886_CDS_ENSMUSG00000022637_ENSMUST00000114471|mouse|control|control (ssRNA)
RNA: GGGAGUUCUACAGUCCGACGAUCCGUGAGAAAUGCCAUGUAUCCCGGGUGAGUCACAGCCAAGAAGUUCCAAUUCCGUAAAAUAGAGCCCCAGGGCUGAAAUAGCCUGGUAAAAAUAUCAAAUUCAAACACUGAGAUGUAAUCCAACAGAGGAUUGAGCAUCA
B5: chr1:130485734:130485735:-_ENSMUSG00000045382_ENSMUST00000052172|mus_hu|FALSE|FALSE (ssRNA)
RNA: GGGAGUUCUACAGUCCGACGAUCGAUGAAGGAGUCGAUGCUGAUCCCAAUGUAGUAAGGCAGCCAACAGGCGAAGAAAGCCAGGAUGAGGAUGACUGUGGUCUUGAGGGCCUUGCGCUUCUGGUGGCCCUUGGAGUGUGACAGCAACAGAGGAUUGAGCAUCA
B6: chr20:61576232:61576233:+_ENSG00000101193_ENST00000266069|hu_hu|FALSE|FALSE (ssRNA)
RNA: GGGAGUUCUACAGUCCGACGAUCGGAUCCACCACGCAAGCGCAGGCGCUACUUGGGCUCCUCAAUCACACCCUUGCUGAGGUCUGUCAUUUUGGGAUAUUUUACUUUCUUCUGGUCCAGCUCGUUCUGAGCCCAAAGUAGUAGCAACAGAGGAUUGAGCAUCA
B7: chr17:60770872:60770873:+_ENSG00000011028_ENST00000303375|hu_hu|hu_hu_hu_mus_True|8_78 (ssRNA)
RNA: GGGAGUUCUACAGUCCGACGAUCUCUUUAAAAAAAAAAAAAAAAAGACAAACAAUAAUAAUGGCACUCGAGAAUCAAGAACUACAAUAGAGGGUCCGCUUUGAGUUUUUGUUCACAUCGUCCUGCAACGCUGUCGCGGGACUGCAACAGAGGAUUGAGCAUCA
B8: chr17:60770872:60770873:+_ENSG00000011028_ENST00000303375|hu_hu|hu_hu_hu_mus_True|28_78 (ssRNA)
RNA: GGGAGUUCUACAGUCCGACGAUCUCUUUAAAAAAAAAAAAAAAAAGACAAACAAUAAUAAUGGCACUCGAGAAUCAAGAACUACAAUAGAGGGUCCGCUUUGAGUUGUCCAUGUUCUCGUCCUGCACUGGGACACGGGGACUGCAACAGAGGAUUGAGCAUCA
B9: chr17:60770872:60770873:+_ENSG00000011028_ENST00000303375|hu_hu|hu_hu_hu_mus_True|78_88 (ssRNA)
RNA: GGGAGUUCUACAGUCCGACGAUCUCUUUAAAAAAAAAAAAAAAAAGUUUAAAAACAAUAAUGGCACUCGAGAAUCAAGAACUACAAUAGAGGGUCCGCUUUGAGUUUUUGUUCACAUCGUCCUGCACUGGGACACGGGGACUGCAACAGAGGAUUGAGCAUCA
B10: chr17:60770872:60770873:+_ENSG00000011028_ENST00000303375|hu_hu|hu_hu_hu_mus_True|1_78 (ssRNA)
RNA: GGGAGUUCUACAGUCCGACGAUCUCUUUAAAAAAAAAAAAAAAAAGACAAACAAUAAUAAUGGCACUCGAGAAUCAAGAACUACAAUAGAGGGUCCGCUUUGAGUUUUUGUUCACAUCGUCCUGCACUGGGACACGACCAGGACAACAGAGGAUUGAGCAUCA
B11: chr17:60770872:60770873:+_ENSG00000011028_ENST00000303375|hu_hu|hu_hu_hu_mus_True|28_88 (ssRNA)
RNA: GGGAGUUCUACAGUCCGACGAUCUCUUUAAAAAAAAAAAAAAAAAGUUUAAAAACAAUAGCACAUUUCGAGAAUCAAGAACUACAAUAGAGGGUCCGCUUUGAGUUGUCCAUGUUCUCGUCCUGCACUGGGACACGGGGACUGCAACAGAGGAUUGAGCAUCA
B12: chr17:60770872:60770873:+_ENSG00000011028_ENST00000303375|hu_hu|hu_hu_hu_mus_True|78_78 (ssRNA)
RNA: B9 RNA with U47A, U48C, U49A, A52C, C55U
B13: chr17:60770872:60770873:+_ENSG00000011028_ENST00000303375|hu_hu|hu_hu_hu_mus_True|58_78 (ssRNA)
RNA: B9 RNA with U47A, U48C, U49A, A52C, C55U, A77U, G78C, A86G
B14: chr11:10830335:10830336:-_ENSG00000110321_ENST00000339995|hu_hu|FALSE|FALSE (ssRNA)
RNA: GGGAGUUCUACAGUCCGACGAUCGCAGCUGCCUCCUCAGGAUCCGGUCGUCGGGGAUAGGGAAGGGAGGGGAAAGGGGAACGGAAAACAAAAAAAAGGGGGAGGGAAGGGGGAGGAAGGAGUCGGGGACGGCCUCAAACUCAGCAACAGAGGAUUGAGCAUCA
B15: chr2:168009416:168009417:-_ENSMUSG00000051149_ENSMUST00000088001|perfect_dup|FALSE|FALSE (ssRNA)
RNA: GGGAGUUCUACAGUCCGACGAUCCAUAUGGUUGAGCAGAGUAUCUGUGGGUAAAUAGCGAUUACAGUAGAGGCAUUUGCUAGUAAAAUUGUGUAUUUUCAUAAUGUAGUUGGCUACUGCUGGGACUUUCUCAGCUUUAUGUUCCAACAGAGGAUUGAGCAUCA
B16: chr1:84034342:84034343:-_ENSMUSG00000045658_ENSMUST00000168574|mus_mus|FALSE|FALSE (ssRNA)
RNA: GGGAGUUCUACAGUCCGACGAUCGCCUGAGAAUGGUGAAAAUAGGCGUGGAGAUCUCCCAGCAGGAAGUGUUGGAAUAGGAGAGGAAAAAAAAAGUGAGAGGAGAGUCUGGAACCUUCCUCCCCAUCUGUACUCUCCUCAAGACAACAGAGGAUUGAGCAUCA
B17: 133834401_133834521_965_CDS_ENSMUSG00000050890_ENSMUST00000105876|mouse|control|control (ssRNA)
RNA: GGGAGUUCUACAGUCCGACGAUCUUUCAUUCGCCCAUUCAUAGACUUUUUCUUCACAGGGAUGAGAAGUUCCAUUUUGGGGUUUUCCAGAAGUGCCUCCCCAACAGGCACAAUUUCAGUCCCCUGCUUUACGUAACUCCCCAACAACAGAGGAUUGAGCAUCA
B18: chr8:95500983:95500984:-_ENSG00000164944_ENST00000437199|hu_hu|hu_hu_hu_mus_True|78_78 (ssRNA)
RNA: GGGAGUUCUACAGUCCGACGAUCAGAACACAUCUAUCGAGUAAAGGACCGUACAUGGACGACCUCUCCACUGCCUCCACUAACAAACUUUCCUCUCGAGCCUCCACUGCCGCUAUUUGUACUAGCCCAGGACGGUCCCAGGCCCAACAGAGGAUUGAGCAUCA
B19: chr7:141450121:141450122:+_ENSG00000106028_ENST00000265304|hu_mus|hu_hu_hu_mus_True|38_68 (ssRNA)
RNA: GGGAGUUCUACAGUCCGACGAUCUCAUCCGUUCUAUGCCUUUUCUUUUGUCUGGUCACUCAGAAAUAUAAUAUUAUCAGCUAUGAUUGUUGUUGCUUGUCGCCUCACAUUGUUUUUAUCCAUGUACUCGCCAUAGUCCACUUUCAACAGAGGAUUGAGCAUCA
B20: chr8:98731313:98731314:+_ENSG00000147649_ENST00000336273|hu_mus|motif|central (ssRNA)
RNA: GGGAGUUCUACAGUCCGACGAUCACAAGCUUUCUCCUGUUUUGGUCGGGCUUUUGAGGUAUUCACUGGAAGCUCUUCUCGGGUGUCCUUUUCUAGGUCUUCUGUGUCCUGUGUGUGAGAGUUAUCUUCCCCUUGCUUCUUCUUCAACAGAGGAUUGAGCAUCA
B21: 93992280_93998312_1055_3pUTR_ENSMUSG00000055932_ENSMUST00000069718|mouse|control|control (ssRNA)
RNA: GGGAGUUCUACAGUCCGACGAUCAUCAAAGGAUUUCAACGAGACGUCGCCAUCGUCUGAGUCAUUGAGGACAUUCUGCAGCGCCAACUGACAGCGUUCUAAGAUAUAAUCCAAGGUGCCUGUUGAGCACUCUGCCACACGGUGCAACAGAGGAUUGAGCAUCA
B22: chrX:20248820:20248821:+_ENSMUSG00000001924_ENSMUST00000001989|mus_mus|mus_mus_mus_hu_True|58_88 (ssRNA)
RNA: GGGAGUUCUACAGUCCGACGAUCGGCGAAGUCCGUCACCACAAAGUCAGGCUCUACCAGUGAGGCCACCAAGGAUUUAAAACUAAUCUUCUUAGGUACUUUGACCUGACUGACGAUGCCUCCACGGAUGUAGUCGGAGAAGUUCAACAGAGGAUUGAGCAUCA

Changes are numbered by the printed parent chain. Whole data set: some 24,000 sequences, median “enrichment r” near 0.99, cut for the highest 2% near 3.7. The full list was thinned out, with the highest values kept by preference.

The target of the test is T1, UNK ZnF1-3. Briefly: nsRBNS (natural sequence RNA bind-n-seq); RBNS binding buffer (assumed for nsRBNS): 25 mM Tris pH 7.5, 150 mM KCl, 3 mM MgCl2, 0.01% Triton X-100, 500 ug/ml BSA, 20 U/ml SUPERase-In, 4 C; UNK is unkempt and MSI1 is Musashi-1; names of the RNAs are library labels; protein concentration not given here; high values mean tight binding.
Molecule B1 yielded a binding signal of 1.72 enrichment R.

B2 returned a binding signal of 0.581 enrichment R.

On to B3, for which the binding signal turned out to be 1.19 enrichment R.

For B4, the binding signal was 1.06 enrichment R.

As for B5, the binding signal was found to be 1.35 enrichment R.

Molecule B6 came in with a binding signal of 0.749 enrichment R.

On to B7, for which the binding signal is 2.96 enrichment R.

On to B8, for which the binding signal stood at 3.8 enrichment R.

For the molecule B9, the binding signal is 5.04 enrichment R.

For B10, the binding signal is 3.55 enrichment R.

For B11, the binding signal was found to be 3.43 enrichment R.

On to B12, for which the binding signal was determined as 4.14 enrichment R.

For B13, the binding signal is 3.98 enrichment R.

Consider B14, for which the binding signal was determined as 2.73 enrichment R.

Take B15: the binding signal is 2.12 enrichment R.

Molecule B16 had a binding signal of 1.32 enrichment R.

B17 showed a binding signal of 0.863 enrichment R.

B18 displayed a binding signal of 1.53 enrichment R.

Take B19: the binding signal was 0.44 enrichment R.

Consider B20, for which the binding signal is 0.279 enrichment R.

B21 returned a binding signal of 1.07 enrichment R.

With B22, the binding signal was found to be 0.887 enrichment R.
